Data: PubChem BioAssay (EPA / NIEHS)
“And” between values parts separate entries of the source, which are not always exact repeats. Equal values may be shown once. A structure can be active in one record and inactive in another. The source made the active and inactive calls. Rule for the calls: active = hit-call score of the fitted dose curve at least 0.9, where 1 is the maximum; inactive = score below 0.9.

Test system: not listed separately
Experiment: ATG_MRE_CIS: Attagene CIS-FACTORIAL HepG2 Assay for human Metal Responsive Element (MRE) (AID 2282954)
Conditions: HepG2 MRE cis-reporter transcription, Attagene multiplex; actives raise or lower the signal
How it was run: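 Multiplexed cis-reporter assay in human HepG2 liver cells, 24 h incubation with test chemical. Reporter transcripts measured by RT-PCR and capillary electrophoresis; values from bidirectional curve fitting versus DMSO.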

Structure (SMILES) | outcome | AC50
O=[N+]([O-])C(Br)(CO)CO | inactive | 
CCCCCOC(=O)c1ccccc1C(=O)OCCCCC |  | 151 µM (active)
Cc1ccc(N=C=O)cc1N=C=O | inactive | 
CCCSC(=O)N(CCC)CCC | inactive | 
O=C(O)C1C2CCC(O2)C1C(=O)O (configuration not stated) |  | 149 µM (active)
Oc1ccccc1Cl | inactive | 
CC(C)(C)C(O)(CCc1ccc(Cl)cc1)Cn1cncn1 (configuration not stated) |  | 100 µM (active)
COC(=O)Nc1nc2ccccc2[nH]1 | inactive | 
ClC1=C(Cl)C2(Cl)C3C(Cl)C=CC3C1(Cl)C2(Cl)Cl (configuration not stated) |  | 127 µM (active)
N#CC(Br)Br | inactive | 
ClCCOCCCl | inactive | 
ClC1=C(Cl)[C@]2(Cl)[C@H]3[C@H]([C@@H]4C=C[C@H]3C4)[C@@]1(Cl)C2(Cl)Cl |  | 33.4 µM (active)
C1=Cc2cccc3cccc1c23 | inactive | 
CS(=O)(=O)NC(=O)c1cc(Oc2ccc(C(F)(F)F)cc2Cl)ccc1[N+](=O)[O-] | inactive | 
CCNS(=O)(=O)C(F)(F)C(F)(F)C(F)(F)C(F)(F)C(F)(F)C(F)(F)C(F)(F)C(F)(F)F | inactive | 114 µM (active) and 150 µM (active)
CCN(CC)CCO | inactive | 
CCOc1cccc(C2(N3CCN(c4ccccc4)CC3)CCC(C)CC2)c1 (configuration not stated) | inactive | 
Nc1ccc(Oc2ccc(N)cc2)cc1 | inactive | 
CCCCOC(=O)c1ccccc1C(=O)OCc1ccccc1 | inactive | 
OCCCBr | inactive | 
CCN(CC)N=O | inactive | 
c1ccc(C2CO2)cc1 (configuration not stated) | inactive | 
[O-][Cl+]O | inactive | 
Oc1ccc2ccc3cccc4ccc1c2c34 | inactive | 
Cc1cccc(N)c1N |  | 106 µM (active)
CC(C)N(Cc1ccccc1)C(=O)C(C)(C)C | inactive | 
Cc1cc(N=Nc2ccccc2C)ccc1N |  | 27.9 µM (active)
c1ccc(N=Nc2ccccc2)cc1 | inactive | 

Test system: not listed separately
Experiment: ATG_PBREM_CIS: Attagene CIS-FACTORIAL HepG2 Assay for human Phenobarbital-responsive Enhancer Module (PBREM) (AID 2282955)
Conditions: HepG2 PBREM cis-reporter, Attagene multiplexed transcription; actives raise or lower the signal
How it was run: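 Fluorescence of labelled reporter cDNA fragments, resolved by capillary electrophoresis, gives mRNA induction in transfected HepG2 cells treated for 24 h; DMSO serves as negative control and baseline.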

Structure (SMILES) | outcome | AC50
O=[N+]([O-])C(Br)(CO)CO | inactive | 
CCCCCOC(=O)c1ccccc1C(=O)OCCCCC | inactive | 
Cc1ccc(N=C=O)cc1N=C=O | inactive | 
CCCSC(=O)N(CCC)CCC | inactive | 
O=C(O)C1C2CCC(O2)C1C(=O)O (configuration not stated) |  | 160 µM (active)
Oc1ccccc1Cl | inactive | 
CC(C)(C)C(O)(CCc1ccc(Cl)cc1)Cn1cncn1 (configuration not stated) | inactive | 
COC(=O)Nc1nc2ccccc2[nH]1 | inactive | 
ClC1=C(Cl)C2(Cl)C3C(Cl)C=CC3C1(Cl)C2(Cl)Cl (configuration not stated) | inactive | 
N#CC(Br)Br | inactive | 
ClC1=C(Cl)[C@]2(Cl)[C@H]3[C@H]([C@@H]4C=C[C@H]3C4)[C@@]1(Cl)C2(Cl)Cl | inactive | 
C1=Cc2cccc3cccc1c23 | inactive | 
CS(=O)(=O)NC(=O)c1cc(Oc2ccc(C(F)(F)F)cc2Cl)ccc1[N+](=O)[O-] | inactive | 
CCNS(=O)(=O)C(F)(F)C(F)(F)C(F)(F)C(F)(F)C(F)(F)C(F)(F)C(F)(F)C(F)(F)F |  | 96.5 µM (active) and 61.9 µM (active) and 34.7 µM (active)
CCN(CC)CCO | inactive | 
CCOc1cccc(C2(N3CCN(c4ccccc4)CC3)CCC(C)CC2)c1 (configuration not stated) | inactive | 
Nc1ccc(Oc2ccc(N)cc2)cc1 | inactive | 
CCCCOC(=O)c1ccccc1C(=O)OCc1ccccc1 | inactive | 
OCCCBr | inactive | 
Oc1ccc2ccc3cccc4ccc1c2c34 | inactive | 
Cc1cccc(N)c1N | inactive | 
CC(C)N(Cc1ccccc1)C(=O)C(C)(C)C | inactive | 
Cc1cc(N=Nc2ccccc2C)ccc1N |  | 33.4 µM (active)
c1ccc(N=Nc2ccccc2)cc1 | inactive | 

Target: Paired box protein Pax-6 (Homo sapiens) (UniProt P26367)
Experiment: ATG_Pax6_CIS: Attagene CIS-FACTORIAL HepG2 Assay for human Paired Box 6 (PAX6) (AID 2282956)
Conditions: HepG2 CIS-FACTORIAL PAX6 reporter transcription, RNA readout; actives raise or lower the signal
How it was run: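 DMSO-referenced bidirectional fits of reporter mRNA fluorescence; HepG2 with transient cis-promoter MRTUs, 24 h post-dose, RT-PCR plus capillary electrophoresis detection.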

Chain of Paired box protein Pax-6 (Homo sapiens) (P26367 whole entry, looked up): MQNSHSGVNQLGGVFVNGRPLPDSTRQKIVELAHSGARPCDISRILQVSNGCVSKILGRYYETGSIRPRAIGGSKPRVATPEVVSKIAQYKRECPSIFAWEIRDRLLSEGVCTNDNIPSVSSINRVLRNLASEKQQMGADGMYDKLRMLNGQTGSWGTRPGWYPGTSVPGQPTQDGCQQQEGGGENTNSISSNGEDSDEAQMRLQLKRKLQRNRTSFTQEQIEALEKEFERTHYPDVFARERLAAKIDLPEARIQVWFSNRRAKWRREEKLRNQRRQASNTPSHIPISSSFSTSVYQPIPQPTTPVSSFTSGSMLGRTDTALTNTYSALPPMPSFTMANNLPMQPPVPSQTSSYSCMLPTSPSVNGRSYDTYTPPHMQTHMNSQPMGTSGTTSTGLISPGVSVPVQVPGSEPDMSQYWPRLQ

Structure (SMILES) | AC50 | outcome
O=[N+]([O-])C(Br)(CO)CO | 100 µM (active) | 
CCCCCOC(=O)c1ccccc1C(=O)OCCCCC |  | inactive
Cc1ccc(N=C=O)cc1N=C=O |  | inactive
CCCSC(=O)N(CCC)CCC |  | inactive
O=C(O)C1C2CCC(O2)C1C(=O)O (configuration not stated) | 123 µM (active) | 
Oc1ccccc1Cl |  | inactive
CC(C)(C)C(O)(CCc1ccc(Cl)cc1)Cn1cncn1 (configuration not stated) |  | inactive
COC(=O)Nc1nc2ccccc2[nH]1 |  | inactive
ClC1=C(Cl)C2(Cl)C3C(Cl)C=CC3C1(Cl)C2(Cl)Cl (configuration not stated) | 139 µM (active) | 
N#CC(Br)Br |  | inactive
ClCCOCCCl |  | inactive
ClC1=C(Cl)[C@]2(Cl)[C@H]3[C@H]([C@@H]4C=C[C@H]3C4)[C@@]1(Cl)C2(Cl)Cl |  | inactive
C1=Cc2cccc3cccc1c23 |  | inactive
CS(=O)(=O)NC(=O)c1cc(Oc2ccc(C(F)(F)F)cc2Cl)ccc1[N+](=O)[O-] |  | inactive
CCNS(=O)(=O)C(F)(F)C(F)(F)C(F)(F)C(F)(F)C(F)(F)C(F)(F)C(F)(F)C(F)(F)F | 96.5 µM (active) | inactive
CCN(CC)CCO |  | inactive
CCOc1cccc(C2(N3CCN(c4ccccc4)CC3)CCC(C)CC2)c1 (configuration not stated) |  | inactive
Nc1ccc(Oc2ccc(N)cc2)cc1 |  | inactive
CCCCOC(=O)c1ccccc1C(=O)OCc1ccccc1 |  | inactive
OCCCBr |  | inactive
CCN(CC)N=O |  | inactive
c1ccc(C2CO2)cc1 (configuration not stated) |  | inactive
[O-][Cl+]O |  | inactive
Oc1ccc2ccc3cccc4ccc1c2c34 |  | inactive
Cc1cccc(N)c1N | 106 µM (active) | 
CC(C)N(Cc1ccccc1)C(=O)C(C)(C)C |  | inactive
Cc1cc(N=Nc2ccccc2C)ccc1N | 22.4 µM (active) | 
c1ccc(N=Nc2ccccc2)cc1 |  | inactive
